# Assay outcomes deposited in PubChem by several laboratories.
# PP1 counter – blocks human PP1-alpha phosphatase, a PP5 counter-screen; P62136; purified PP1alpha, OMFP fluorescence; inhibition, % at 6.7 µM; hit rate 0.9% among 320,000;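 active means inhibition above the mean inhibition of all tested compounds plus 3 SD, computed separately for each screening campaign, cut at about 15% in these data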
# CSC inhib – blocks cancer stem cells | cancer stem cell-like cells viability, luminescence | AID 2717 | hit rate 1.1% among 300,000 | inhibition, % at 7.5 µM; in the data active means inhibition above about 75%; inconclusive means no clear call, values can overlap the other calls; tested in HMLE shEcad cells
# Mdm2 MdmX PPI – human Mdm2/MdmX binding inhibition | SaOS-2 split-luciferase Mdm2/MdmX complementation, luminescence | O15151+Q00987 | hit rate 3% among 330,000 | inhibition, % at 8 µM;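 active means inhibition of at least 50% at 8 µM in the primary screen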
# Beta apoptosis – beta cell apoptosis inhibition. INS-1E cytokine-induced death, ATP luminescence, 48 h; percent of positive-control rescue, neutral wells zero. protection from apoptosis, % (no concentration beside the values). hit rate 0.8% among 300,000;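 active means Every replicate reaches about 75%, or at least half do and their mean reaches it too, limit read from the data; inconclusive means At least half of replicates reach the limit but their mean does not; inactive means Under half of replicates reach the limit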;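 further: 0% = cytokine-treated negative control wells and 100% = positive control rescue; higher means more ATP so stronger rescue from cytokine killing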
# Calb FLC – C. albicans growth modulation with fluconazole. C. albicans CaCi-2 (fluconazole-resistant clinical isolate) + fluconazole, Alamar Blue growth, 48 h. growth inhibition, % (concentration not given with the values). hit rate 0.57% among 300,000;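 active means growth inhibition above about 58% in most replicates, limit read from the data, passing the limit was not always enough; inconclusive means exactly half the replicates above a set limit; inactive means most replicates below a set limit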;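 further: all wells also contain fluconazole at 8 µg/ml as a sub-toxic cotreatment; 0% = median of DMSO wells and 100% = median of geldanamycin control wells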
# PP5 primary – blocks human protein phosphatase 5 activity. hit rate 0.18% among 320,000. purified PP5c, OMFP substrate fluorescence. AID 1987. inhibition, % at 6.7 µM;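 active means inhibition above the campaign's mean inhibition across all tested compounds plus 3 SD, cut at about 9.5% in these data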;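 further: 0% = DMSO only and 100% = 100 µM cantharidin control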
# Target sequence (P53041 whole entry, looked up): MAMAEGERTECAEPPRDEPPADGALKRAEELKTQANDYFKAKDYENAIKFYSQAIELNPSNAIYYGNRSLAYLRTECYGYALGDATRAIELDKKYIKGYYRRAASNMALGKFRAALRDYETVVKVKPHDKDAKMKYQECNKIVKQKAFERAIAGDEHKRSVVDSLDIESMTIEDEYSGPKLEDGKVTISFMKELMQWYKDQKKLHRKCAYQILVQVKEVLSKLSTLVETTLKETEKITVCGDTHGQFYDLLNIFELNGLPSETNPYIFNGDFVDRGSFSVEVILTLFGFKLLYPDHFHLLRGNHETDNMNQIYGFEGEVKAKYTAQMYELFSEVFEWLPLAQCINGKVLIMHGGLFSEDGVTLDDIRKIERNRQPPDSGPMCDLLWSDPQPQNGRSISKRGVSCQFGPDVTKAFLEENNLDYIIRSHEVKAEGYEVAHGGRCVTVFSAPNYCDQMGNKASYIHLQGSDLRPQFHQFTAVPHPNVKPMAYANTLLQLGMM
# * = called active by the depositor; u = inconclusive; x = no result given. Only some compounds are listed: those with a hit (about 4.9% of all), similar ones and a draw of the others.
SMILES,PP1 counter,CSC inhib,Mdm2 MdmX PPI,Beta apoptosis,Calb FLC,PP5 primary
Cc1cccc(OCc2nnc(SCC(=O)c3c(N)n(C4CC4)c(=O)[nH]c3=O)o2)c1,x,x,0,x,x,x
CN1/C(=C\C(=O)Nc2ccc(Br)cc2)C(C)(C)c2ccccc21,-1,76*,6,-17,0,0
CC1(C)Cc2c(c(N3CCOCC3)nc3sc(C(=O)Nc4ccc(Cl)cc4)c(N)c23)CO1,-3,x,5,1,-4,2
N#Cc1c(Cl)nc2c(c1C#N)CCCC2,-4,-18,18,-8,-8,3
Cc1noc(NC(=O)c2ccc(Cl)c(Cl)c2)c1Cl,-4,3,25,-3,89*,0
Cn1cc(C(=O)Nc2ccc(Cl)c(Cl)c2)cn1,2,-5,-3,0,-19,1
CC(C)(C)CN1CCC(Oc2cccc(C(=O)NCCCOc3cccnc3)c2)CC1,-2,-1,27,105*,-9,-3
O=C(/C=C/c1ccc2c(c1)OCO2)Nc1ccc(Cl)cn1,2,88*,-101,17,-49,-2
COc1ccc(CCNc2cc(C)nc3c(-c4ccc(Cl)cc4)cnn23)cc1OC,0,92*,39,-1,29,4
O=C(Nc1ccccc1)Nc1cccc(NC(=O)Nc2ccccc2)c1F,16*,8,16,7,-8,2
Cc1cc(Cn2ccnc2)c(C)c([N+](=O)[O-])c1Cn1ccnc1,1,17,4,-1,-1,-1
CN(C)CCNC(=O)c1sc2nc(-c3ccccc3)cc(C(F)(F)F)c2c1N,0,78*,38,8,7,-1
CCOc1ccc(S(=O)(=O)N2CCOCC2)cc1NC(=O)CN1C(=O)NC2(CCCCC2)C1=O,-1,2,18,-5,x,4
O=C(Nc1ccc(C2=NCCN2)cc1)c1ccc(C(=O)Nc2ccc(C3=NCCN3)cc2)c(Cl)c1,5,-19,6,19,90*,-3
Cc1cccc(Cc2cnc(N3C(=N)SC(C)C3=O)s2)c1 (configuration not stated),4,56,34,3,94*,0
COc1ccccc1CNC(=O)CCC1N=C2c3ccccc3N=C(SCC(=O)NCC3CCCO3)N2C1=O (configuration not stated),-5,-17,10,5,1,-3
CC(=O)N1CCc2cc(C(=O)CN3CCN(c4ccccn4)CC3)ccc21,-3,-11,-1,-14,2,-3
O=C(CC1C(=O)NCCN1Cc1c(F)cccc1Cl)NC1CCCC1 (configuration not stated),-3,-13,18,-4,-11,1
Cc1ccc(CNC(=O)c2cc(S(=O)(=O)N3CCCCC3)ccc2N2CCOCC2)cc1,-1,x,42,4,x,2
O=C(Nc1ccccc1N1CCCCC1)c1ccc(-c2ccc(Cl)cc2)o1,1,x,30,17,3,2
Cc1sc2ncnc(N3CCN(S(=O)(=O)c4ccccc4)CC3)c2c1C,-3,x,3,99*,x,4
Cc1cccc(Cc2cnc(N3C(=N)SC(c4ccccc4)C3=O)s2)c1 (configuration not stated),15*,-11,22,12,-2,3
Cc1cccc(N2CCC(N3CCN(C4CCCCC4)C(CCO)C3)CC2)c1C (configuration not stated),-3,55,25,15,-11,1
COc1cccc2c(=O)c3c([nH]c12)OC(C)(C)C3,-1,-3,-34,x,-2,3
COc1cccc(N(CC(=O)N/N=C(\C)c2cccs2)S(C)(=O)=O)c1,1,-6,4,-3,-2,0
SMILES,PP1 counter,CSC inhib,Mdm2 MdmX PPI,Beta apoptosis,Calb FLC,PP5 primary
CSc1nc(-c2ccccc2)nc(NC(C)=O)c1C(C)=O,-2,-8,-2,0,-16,3
CC(C)(C)c1cc(C(=O)NNc2ccc(OC(F)(F)F)cc2)n(Cc2ccccc2)n1,0,78*,15,6,81*,9
C[C@H](CO)N1C[C@H](C)[C@@H](CN(C)S(=O)(=O)c2ccccc2)Oc2ccc(NC(=O)Nc3ccc(C(F)(F)F)cc3)cc2C1=O,x,102*,45,-6,x,x
CCCCNC(=O)/C(=C\c1ccc([N+](=O)[O-])o1)NC(=O)c1ccccc1,-1,0,24,2,100*,-3
CC(=O)Nc1cccc(OCCCNC(=O)c2ccc(C(C)(C)C)cc2)c1,1,14,-13,2,-12,2
COc1cc(N/N=C/c2ccccc2O)ncn1,2,23,43,88*,44,1
CC(=O)c1c(C)oc2c1C(=O)c1ccccc1C2=O,-2,83*,x,96*,7,3
O=C(Nc1cc(C(F)(F)F)ccc1N1CCCCC1)c1ccc(Br)o1,-2,82*,14,1,5,0
CCn1c2ccccc2c2cc(/C=N/NC(=O)c3cc(O)cc(O)c3)ccc21,-6,84*,-5,3,14,2
Cc1cc(Nc2n[nH]c(N)c2C#N)ccc1F,-3,5,11,2,7,2
CNc1nc2cc([N+](=O)[O-])c([N+](=O)[O-])cc2nc1NC,-1,4,x,98*,6,0
CCCCc1cc(=O)oc2cc(C)cc(OCC(=O)Nc3ccccn3)c12,2,6,-14,12,-7,1
Cc1c(Cc2ccccc2)c(=O)oc2c(O)c(O)ccc12,x,x,-3,x,108*,x
O=C(NNC(=O)c1cccnc1SCc1cccc([N+](=O)[O-])c1)c1ccc(F)cc1,-1,-11,14,u,13,4
c1ccc2c(c1)OCC(c1nnc3sc(-c4ccc5c(c4)OCO5)nn13)O2 (configuration not stated),0,8,-11,-3,-5,1
CCCC1Nc2ccc(C(=O)O)cc2C2C=CCC12 (configuration not stated),2,17,x,0,4,3
COc1ccccc1/C=C1\S/C(=N/NC(=O)c2cccc(Br)c2)NC1=O,14,114*,50,16,u,-1
C=C(CC[C@@H](O)C(C)(C)O)[C@H]1CC[C@]2(C)[C@@H]1CCC1[C@@]3(C)CCC(=O)C(C)(C)C3CC[C@]12C (some centres not stated),x,109*,48,10,x,x
CN(CC(=O)Nc1ccc(F)c(F)c1F)C(=O)c1ccc2c(c1)OCCO2,-4,-14,14,1,4,-1
O=C(COC(=O)c1ccccc1Cc1ccccc1)Nc1ccc(SC(F)F)cc1,16*,37,x,0,-3,5
CN(CC1CCCO1)S(=O)(=O)c1ccc(C(=O)Nc2nnc(-c3ccccc3)o2)cc1 (configuration not stated),11,21,24,6,45,4
CCc1cc(-c2n[nH]c(C)c2-c2ccccc2Cl)c(O)cc1OC,0,103*,10,13,86*,4
Cc1ccc(-c2nc3sc(C(N)=O)c(N)c3c3c2CCCC3)cc1,0,18,-6,-1,-8,-1
